Assay outcomes from PubChem.
LmPK inh: inhibitors of Leishmania mexicana pyruvate kinase. Q27686. purified LmPK, Kinase-Glo ATP luminescence, 1 h. Potency, µM (top dose mostly 57.5 µM), for the others: top-dose activity change, negative = inhibition, hits mostly inhibitors. hit rate 0.37% among 290,000. AID 1721; also: potency is read from the fitted curve at half-maximal effect; % is scaled to controls: 0 for no effect and ±100 for the full control effect
Target sequence (Q27686 whole entry, looked up): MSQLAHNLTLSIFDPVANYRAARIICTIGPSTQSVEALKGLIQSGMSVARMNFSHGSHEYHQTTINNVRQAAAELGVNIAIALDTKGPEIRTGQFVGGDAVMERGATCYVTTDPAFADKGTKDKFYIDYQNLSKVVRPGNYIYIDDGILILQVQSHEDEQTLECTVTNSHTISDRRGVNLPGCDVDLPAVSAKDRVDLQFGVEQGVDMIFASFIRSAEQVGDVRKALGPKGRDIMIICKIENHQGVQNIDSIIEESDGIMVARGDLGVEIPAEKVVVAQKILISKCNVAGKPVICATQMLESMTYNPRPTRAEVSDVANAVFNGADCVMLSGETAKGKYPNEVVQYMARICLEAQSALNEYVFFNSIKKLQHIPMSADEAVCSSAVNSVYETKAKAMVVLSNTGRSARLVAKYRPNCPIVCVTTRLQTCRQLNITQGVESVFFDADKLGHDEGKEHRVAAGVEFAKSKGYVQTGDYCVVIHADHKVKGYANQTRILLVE
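0.1 nM LmPK, 0.5 mM PEP, 0.1 mM ADP; 50 mM imidazole pH 7.2, 7 mM MgCl2, 50 mM KCl; 1 h RT. Kinase-Glo luminescence readout, normalized to no-enzyme (full inhibition) and uninhibited wells.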
Sm TGR block: blocks Schistosoma mansoni thioredoxin glutathione reductase | Potency, µM (series often up to 114 µM), for inactives: at the highest dose activity change, negative = inhibition, most hits filed as inhibitors | purified TGR, DTNB reduction, TNB absorbance 405 nm | hit rate 3% among 360,000 | AID 485364 | Q962Y6; also: potency is read from the fitted curve at half-maximal effect; % is scaled to controls: 0 for no effect and ±100 for the full control effect; nearly all actives have a fitted effect of over 60% in size
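First, TGR (20 nM dispensed) and NADPH were mixed with compound. Second, a 15 min room-temperature incubation followed. Third, further NADPH and then DTNB were added to start the reaction. Finally, TNB absorbance was monitored kinetically.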
Shiga inhibitor: Shiga toxin inhibition; Vero cells, Shiga toxin protein synthesis inhibition reporter; inhibition, % at 38.7 µM; hit rate 9.2% among 290,000; in the data active = inhibition mostly above about 28%, no sharp cut-off; inactive = mostly below about 43%; also: 0% is about no effect
CHX counter: affects cycloheximide protein synthesis inhibition readout, counter-screen. cell reporter, cycloheximide protein synthesis inhibition counterscreen. max response, %. hit rate 12% among 300,000; in the data active = max response mostly above about 13%, no sharp cut-off; inactive = mostly below about 14%; also: read at 38.3 µM for the half of the compounds with a filed dose; 0% is about no effect
Tb PYK inh: inhibitors of Trypanosoma brucei pyruvate kinase | Q57TT1 | TbPYK enzyme, Kinase-Glo Plus ATP luminescence, 45 min | Potency, µM (top dose mostly 76.8 µM), for the others: at the top dose activity, negative = inhibition, hits mostly inhibitors | hit rate 0.12% among 410,000 | AID 624173; also: potency is read from the fitted curve at half-maximal effect; % is scaled to controls: 0 for no effect and ±100 for the full control effect; nearly all actives have a fitted effect of over 50% in size
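Activity of T. brucei pyruvate kinase was followed by Kinase-Glo Plus luminescence after the enzyme reacted 45 min at room temperature with 130 uM ADP (final) and substrate. Test compounds were added before ADP at multiple concentrations.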
Giardia FBPA inh: Giardia lamblia aldolase inhibition | A8B2U2 | purified Giardia FBPA | Potency, µM (top dose mostly 59.6 µM), without a hit: at the highest dose activity, negative = inhibition, actives largely listed as inhibitors | hit rate 0.71% among 290,000 | AID 2451; also: potency is read from the fitted curve at half-maximal effect; % is scaled to controls: 0 for no effect and ±100 for the full control effect; nearly all actives have a fitted effect of over 55% in size
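Giardia FBPA (40 nM reagent) was preincubated 10 min at RT with compound (up to 57.5 uM final), then substrate plus GAPDH/TPI/NAD/arsenate coupling system with diaphorase/resazurin was added; resorufin fluorescence (525/598 nm) was read after 20 min.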
An asterisk follows results filed as active; ? = inconclusive; . = not tested or not shown; + = active, no number; ! = repeats disagree; [ ] = dose if it differs, or a comment. The full list was thinned out, with hits kept by preference. Unless noted, calls follow the shape of the dose curve; as a rule, active = well fitted curve in the direction sought with a large enough effect; inconclusive = small, poorly fitted or top-dose-only effect, or another doubt; inactive = no such curve, though single readings can be large; an effect the other way counts as inactive or inconclusive.

SMILES	LmPK inh	Sm TGR block	Shiga inhibitor	CHX counter	Tb PYK inh	Giardia FBPA inh
CC(=O)N1CCc2cc(C(=O)CN3CCCN(Cc4ccc(F)cc4)C3)ccc21	0.8%	44.7µM*	-11.7	-7.6	.	5.7%
Cc1ccnc(NC(=S)NC(=O)/C=C/c2ccc(Cl)cc2)c1	3.2%	4.0%	25.8*	25.6*	-10.4%	6.0%
CC(C)COc1ccc(C(=O)Nc2ccc([N+](=O)[O-])cc2)cc1	6.1%	.	51.4*	30.3*	-16.4%	2.9%
Cc1ccc2nc(-c3ccc(NS(=O)(=O)c4ccccc4)cc3)sc2c1	3.3%	-8.1%	+	29.3*	2.4%	2.2%
COc1ccc(N2CC(NC(=O)c3ccc4c(c3)OCO4)CC2=O)cc1OC (configuration not stated)	.	11.3%	.	.	-7.2%	.
O=C(N/N=C/C1CC2C=CC1C2)c1ccccc1O (configuration not stated)	-0.2%	-5.2%	68.3*	39.9*	1.3%	?
C=CCC1(C(C)CCC)C(=O)NC(=O)NC1=O (configuration not stated)	.	.	.	.	0.0%[157 µM]	.
CCN(CC)CC(=O)Nc1ccc(C)cc1Br	-7.6%	-2.9%	40.3*	26.7*	-5.9%	5.0%
CC(Sc1nc2ccccc2s1)C(=O)NCc1ccc2c(c1)OCO2 (configuration not stated)	-1.3%	-0.9%	+	20.2*	-8.9%	-1.5%
Cc1cccc(NC(=O)c2ccc(Cn3nc(N4CCN(c5ccccc5)CC4)ccc3=O)o2)c1C	.	7.4%	.	.	-2.8%	.
CS(=O)(=O)c1ccc2nc(NC(=O)c3ccccc3Br)sc2c1	-5.1%	-3.7%	70.2*	37.3*	-3.3%	-14.0%
COc1ccc(-c2cn3nc(N4CCCC(C(=O)Nc5ccccc5OC)C4)sc3n2)cc1 (configuration not stated)	.	3.4%	.	.	3.6%[15.4 µM]	.
O=C1COc2ccc(C(=O)COC(=O)c3nc(Cl)ccc3Cl)cc2N1	.	14.1µM*	.	.	-5.4%	.
O=C(CCCSc1ccccc1)Nc1nc(-c2ccccn2)cs1	8.6%	-5.7%	-7.9	7.3	6.0%	6.4%
Cc1ccc2c(C)c(C(=O)N3CCN(Cc4ccc5c(c4)OCO5)CC3)oc2c1C	6.6%	-1.8%	74.7*	32.2*	4.7%	-11.9%
Cc1ccc(CCNC(=O)CNC(=O)c2cccs2)cc1	1.3%	9.4%	21.0	4.9	-0.2%	4.7%
COc1ccc2oc(-c3cccc(NC(=O)c4ccc(C#N)cc4F)c3)nc2c1	.	11.1%	.	.	-1.2%	.
CCN(CC)CCCNC(=O)c1cn(CC(C)C)c(=O)c2c1c1ccccc1n2C	1.9%	?	-4.3	-2.5	-6.4%	0.1%
CCOc1cccc(C(=O)Nc2cccc(NC(=O)c3ccco3)c2)c1	3.0%	1.8%	24.6	25.3*	1.8%	1.7%
Cc1onc(-c2c(F)cccc2Cl)c1C(=O)Nc1cc2cc([N+](=O)[O-])ccc2oc1=O	.	.	.	.	4.8%	.
COc1cccc(C=NNc2ccc([N+](=O)[O-])cn2)c1OC	.	.	.	.	-13.7%	.
CCC(=O)NC(=S)Nc1ccc(NC(=O)c2ccco2)c(OC)c1	-1.9%	?	+	9.8	13.4%	-27.7%
CNc1ccccc1-n1ccc(-c2ccccc2)n1	5.1%	5.0%	86.5*	35.6*	3.2%	-4.5%
N/N=C(/Cc1nc2ccccc2[nH]1)c1ccc([N+](=O)[O-])cc1	-3.9%	-11.0%	140.6*	44.3*	3.5%	-3.8%
Cc1ccc(-n2ncc(C(=O)Nc3cc(Cl)cc(Cl)c3)c2C2CCNCC2)cc1C	0.0%[11.5 µM]	6.0%	-20.1	-7.9	3.7%	9.0%
CC[N+](CC)(CC)CCOC(=O)C(C1CCCC1)C1CCCC1	.	.	.	.	-2.4%	.
CCOC(=O)N/N=C/c1c(F)cccc1F	-10.2%	-2.4%	35.5*	25.4*	3.8%	0.5%
Cc1ccc(NC(=O)c2sc3nc(-c4ccncc4)ccc3c2N)cc1	.	-0.7%	.	.	0.6%	.
Cc1ccc(NC(=O)CN2C(=O)COc3ccc(S(=O)(=O)N4CCOCC4)cc32)c(Cl)c1	.	37.4%	.	.	0.8%	.
Cc1cccc(NC(=O)CSc2nc3ccc(NC(=O)CCc4ccccc4)cc3s2)c1	.	-1.8%	.	.	1.2%	.
